Screens as filed in PubChem.
Most compounds without a hit are left out; they make up all but 2.4% or so of the library.
D2 PAM-1 – positively modulates the human D2 dopamine receptor allosterically. hit rate 0.34% among 340,000. potentiation, % at 10 µM. P14416. HEK293 T-REx D2, calcium flux, EC20 dopamine potentiation. AID 485347;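 active = potentiation over 3 SD above the plate norm, cut at about 30% in these data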; also: 0% is about no effect
Target sequence (P14416 whole entry, looked up): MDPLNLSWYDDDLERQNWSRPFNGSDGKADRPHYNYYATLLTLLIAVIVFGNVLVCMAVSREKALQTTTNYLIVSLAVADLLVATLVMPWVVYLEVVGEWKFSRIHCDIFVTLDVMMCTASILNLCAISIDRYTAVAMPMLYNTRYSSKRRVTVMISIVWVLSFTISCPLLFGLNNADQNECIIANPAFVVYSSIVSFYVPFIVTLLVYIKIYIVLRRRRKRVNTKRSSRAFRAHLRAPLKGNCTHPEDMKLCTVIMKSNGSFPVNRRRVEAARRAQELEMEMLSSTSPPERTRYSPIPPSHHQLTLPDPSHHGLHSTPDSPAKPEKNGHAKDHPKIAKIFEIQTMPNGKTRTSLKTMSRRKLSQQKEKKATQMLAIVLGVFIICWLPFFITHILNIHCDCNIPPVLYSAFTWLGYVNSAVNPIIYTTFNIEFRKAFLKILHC
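Tetracycline-induced HEK293 T-REx cells force-coupled to calcium signalling expressed D2; compounds were pin-added after a 10 s baseline, read kinetically 180 s, then an EC20 dopamine challenge followed with a further 180 s calcium read.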
D2 ag-1 – human D2 receptor agonism in beta-arrestin assay; P14416; DiscoveRx PathHunter D2 beta-arrestin, luminescence, 90 min; 100% = 57 uM dopamine signal; activation, % (concentration not given with the values); hit rate 0.084% among 360,000; AID 624465; in the data active = activation above about 40%
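Agonist mode: compounds alone added to overnight-plated D2 PathHunter cells for 90 min at 37 C, with 57 uM final dopamine (EC100) defining full response. Beta-arrestin recruitment detected by chemiluminescent reagent, read after 1 h at ambient temperature.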
D2 PAM-2 – potentiates the human D2 dopamine receptor allosterically; P14416; DiscoveRx D2 beta-arrestin cells, luminescence, 90 min; 100% = 57 uM dopamine signal; potentiation, % (concentration not given with the values); hit rate 0.23% among 360,000; AID 624464; in the data active = potentiation above about 50%
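PathHunter beta-arrestin assay in DiscoveRx D2 cells. Compounds were added with an EC20 of dopamine (50 nM final) for 90 min at 37 deg C. Luminescence was read 1 h after detection reagent, with 57 uM dopamine as the EC100 control.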
D2 antag – antagonizes the human D2 dopamine receptor; P14416; HEK293 TREx D2 cells, calcium flux, dopamine EC80; hit rate 2% among 340,000; inhibition, % at 10 µM; in the data active = inhibition above about 30%; inactive = below that, where a call was filed; also: 0% is about no effect
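Tetracycline-induced HEK293 TREx cells expressing D2 receptor forced-coupled to calcium signalling, loaded with no-wash calcium dye. Compounds added and calcium flux read 180 s, then dopamine added at EC80 and read a further 180 s.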
D2 ag-2 – activates the human D2 dopamine receptor. P14416. HEK293 T-REx D2 cells, calcium flux agonist mode. activation, % at 2 µM. hit rate 0.53% among 340,000;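 active = activation over 3 SD above normal in the single-dose calcium agonist read, cut at about 30% in these data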; also: 0% is about no effect
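Agonism scored from kinetic calcium signal (1 read/sec, 180 s) following compound pin transfer, after a 10 s baseline. Cells: HEK293 Trex line expressing inducible D2 receptor coupled to calcium, dye-loaded after overnight culture at 30 C.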
The depositor's hits bear a star; u = inconclusive; x = no result given.

SMILES | D2 PAM-1 | D2 ag-1 | D2 PAM-2 | D2 antag | D2 ag-2
CCCCC(=O)N(Cc1nc2sc(C)c(C)c2c(=O)[nH]1)C1CCCC1 | 9 | -4 | -8 | 1 | 1
C/C(=N\NC(=O)COc1ccccc1)c1ccc(O)cc1 | -8 | -3 | -17 | -18 | -2
O=C(C1CCCCC1)N(Cc1ccccc1)c1ccccn1 | -2 | 2 | -8 | -18 | 0
O=C(Nc1ccccc1F)c1ccc(Cn2nc(N3CCN(c4ccccc4)CC3)ccc2=O)o1 | 1 | x | x | x | 0
CC(=O)Nc1sc(N/N=C/c2ccccc2F)nc1-c1ccc(C)cc1 | -2 | 41* | 15 | 5 | -2
COc1ccc(NC(=O)CCN2C(=O)c3ccncc3C2=O)cc1OC | 0 | -6 | -14 | 34* | 0
N/C(Cc1ccc([N+](=O)[O-])cc1)=N\OC(=O)c1ccc(Br)o1 | -5 | u | 132* | -2 | -1
CC(=O)N1CCc2cc(C(=O)CN3CCN(c4ccccc4F)CC3)ccc21 | 11 | -4 | -9 | -5 | 0
CNC(=S)N1CCC(NC(=O)C23CC4CC(CC(C4)C2)C3)CC1 | -4 | 5 | -3 | 6 | 0
COc1ccc([N+](=O)[O-])cc1NC(=O)C(C)OC(=O)CSC(C)C(=O)Nc1cc(C)on1 (centres undefined) | 8 | -7 | -24 | 36* | 0
CCCCCn1c(=O)c(C(=O)c2ccccc2)nc2ccccc21 | 16 | 0 | 2 | 1 | 0
COc1ccc(-c2cc3ccccc3oc2=O)cc1NC(=O)c1ccc([N+](=O)[O-])o1 | -6 | 11 | 101* | -13 | 0
COc1ccc(C2C(C#N)=C(C)NC3=C2S(=O)(=O)c2ccccc23)cc1 (centres undefined) | 32* | -4 | -16 | -24 | 0
COc1ccc(C23CC4CC(CC(C4)C2)C3)cc1C(=O)NCCN(C)C | -15 | -6 | -62 | 33* | -1
COC(=O)c1ccc(/C=C(\C#N)C(=O)NC(C)c2ccccc2)cc1 (centres undefined) | 10 | -7 | -9 | 8 | -1
COc1cc(CC2COC(c3ccc(O)c(OC)c3)C2COC(C)=O)ccc1O (centres undefined) | 17 | -8 | -25 | 45* | 1
COc1cc(/C=C/C(=O)c2ccc3c(c2)OCO3)cc(Cl)c1O | -5 | -6 | -8 | 35* | 78*
CCN(CC)CCn1c(NS(=O)(=O)c2ccc(C)cc2)nc2ccccc21 | -19 | -2 | -40 | 51* | 0
CCc1noc(C)c1C(=O)N1CCN(S(=O)(=O)c2ccc(Cl)cc2)CC1 | 2 | -6 | -2 | -39 | 0
COc1cc(C(=O)NCCc2sc(-c3ccc(C)cc3)nc2C)cc(OC)c1OC | x | x | x | x | 1
CCc1ccc(CNC(=O)C2CCCN(S(=O)(=O)c3ccc4c(ccn4C)c3)C2)cc1 (centres undefined) | 3 | x | x | x | 2
Cc1ccc(C)c(N2CCN(CCCNC(=O)c3cnn(-c4ccccc4Cl)c3C3CCN(C(=O)OC(C)(C)C)CC3)CC2)c1 | -11 | x | x | x | 2
Cc1ccc(CSc2ccc(S(=O)(=O)N3CCCC3)cn2)cc1 | 6 | -3 | 0 | 8 | -2
O=C(O)Cc1ccc(-n2cccc2)cc1 | 0 | 0 | -6 | 37* | 0
COc1ccc(CCNC(=O)c2cc3sc(Cl)cc3n2C)cc1OC | -7 | -1 | -3 | 63* | -1
SMILES | D2 PAM-1 | D2 ag-1 | D2 PAM-2 | D2 antag | D2 ag-2
CCOc1ccc(NC(=O)CSc2nnc3scc(-c4ccc(Cl)cc4)n23)cc1 | -9 | x | x | x | -2
CCOC(=O)CCC(=O)NCc1ccc2c(c1)cc(C)n2C | -5 | 0 | 2 | -8 | 0
COC(=O)c1sccc1NC(=O)c1ccc(C)s1 | 33* | -2 | -4 | 33* | -1
CN1Cc2cccc3c2C(Cc2ccccc2S3)C1 (centres undefined) | -25 | -2 | -34 | 48* | 1
Cc1c(C(=O)N2CCN(S(=O)(=O)c3ccccc3)CC2)oc2ccccc12 | -8 | -5 | 3 | 34* | 0
CCOC(=O)N1CCC(Nc2c(NCCN3CCN(Cc4ccccc4)CC3)c(=O)c2=O)CC1 | -15 | 0 | -19 | 23 | 0
FC(F)(F)c1cccc(N2CCN(Cc3cccnc3)CC2)c1 | -18 | 1 | -34 | 76* | 2
Cc1ccc(-n2ncc3c(=O)n(CC(=O)NCc4ccco4)cnc32)cc1 | 31* | -1 | -9 | 10 | -1
Nc1cc(=O)[nH]c(SCC(=O)Nc2ccc(Cl)c(Cl)c2)n1 | -6 | -1 | -9 | -8 | 1
CN(c1nnc(NC(=O)Nc2ccccc2C(F)(F)F)s1)C1CCCCC1 | 13 | x | x | x | -1
OCC1(CCCc2ccccc2)CCN(Cc2cnc(N3CCOCC3)s2)CC1 | -3 | -2 | -12 | -9 | 0
Cc1cc(NC(=O)c2cc(-c3cccs3)nc3ccccc23)no1 | 0 | 7 | -2 | 37* | 0
COc1cccc(CNC(=O)c2ccc3nc(-c4ccc(F)cc4)c(-c4ccc(F)cc4)nc3c2)c1 | x | x | x | x | 0
COc1ccccc1C/C(N)=N/OC(=O)c1ccc(C)c([N+](=O)[O-])c1 | 16 | u | 145* | x | x
N/C(=N\OC(=O)c1ccccc1)c1ccncc1 | -25 | 3 | 7 | -12 | 3
Cc1sc(NC(=O)CSc2nc(N)n(CC(=O)c3ccccc3)n2)c(C#N)c1C | -24 | 2 | 5 | -22 | 33*
Oc1c(CN2CCN(c3ccccc3)CC2)cc(Br)c2cccnc12 | -26 | 1 | -18 | 59* | 4
COc1ccc(Cc2nn3c(Cn4nnc5ccccc54)nnc3s2)cc1 | 1 | -2 | -4 | 39* | -1
O=C(Nc1ccccc1N1CCN(C(=O)c2ccccc2)CC1)c1cc2ccccc2o1 | -20 | 3 | -6 | 63* | -1
CCOc1ccc(NC(=O)c2ccc3nc(Cc4ccccc4)oc3c2)cc1 | 8 | x | x | x | 0
CNC(=O)c1nn(-c2ccc(Cl)cc2)ccc1=O | 3 | -14 | -21 | 33* | 0
CCc1ccc(NC(=O)CSc2ncc(S(=O)(=O)c3cc(C)ccc3C)c(=O)[nH]2)cc1 | 16 | x | x | x | 0
COc1cc(CNCCN2CCOCC2)ccc1OCc1cccc(Cl)c1 | 1 | -1 | -11 | 42* | 0
CCCC(=O)Nc1ccc2oc(-c3cccnc3)nc2c1 | 13 | -2 | u | 32* | -1
COc1cc(OC)cc(C(=O)O/N=C(\N)c2ccncc2)c1 | 9 | u | 111* | -19 | -1
C/C(=N\NC(=O)C1(C)CC1(Br)Br)c1cccc(NC(=O)C2CCC2)c1 (centres undefined) | -1 | -5 | 2 | 30* | -1
CCCC(=O)N(CCN(C(=O)CCC)c1ccccc1)c1ccccc1 | 31* | -1 | -9 | -9 | 1
CCOc1ccccc1CNS(=O)(=O)c1ccc2c(c1)CCCN2C(C)=O | -8 | x | x | x | 1
Cc1ccccc1NC(=O)Nc1nnc(CC(=O)NCc2ccccc2)s1 | -1 | -3 | -13 | 31* | 0
